# Several values for one entry are separate records, joined by “and”; a condition that tells them apart may be missing. Equal values may be shown once. Inconclusive results are not listed. Where a call stands in place of a potency, no number is given. Where a structure was tested more than once in an assay, its records may differ in their call. Activity calls are given as the source filed them. Unless noted, the call rests on the fitted dose curve; in most records, active means well fitted curve in the direction sought with a large enough effect in the repeat runs; inconclusive means weak or mixed curves; inactive means no such curve, though single readings can be large; an effect the other way counts as inactive or inconclusive.
# Assays:
# [1] = qHTS assay to identify small molecule HDAC inhibitors (AID 1259364); further: potency means the concentration at half of the fitted maximal effect;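 further: wild-type HCT-116 cells with endogenous class I/II HDAC activity; nearly all actives have a fitted effect of over 45% in size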
# Summary of the method: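 HCT-116 wt cells, 1,500/well, overnight attach. Compounds (DMSO) 2 h, 37 °C. HDAC-Glo I/II, 30 min RT. Luminescence.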
# [2] = qHTS assay to identify small molecule agonists of the sonic hedgehog signaling (Shh) pathway (AID 1259368; calls by dose curve; further: nearly all actives have a fitted effect of over 15% in size; further: potency means the concentration at half of the fitted maximal effect)
# Summary of the method: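 Following a 24 hr incubation with DMSO-dissolved compounds at 37 C, 5% CO2, Gli1-Luc NIH/3T3-derived cells received luciferase reagent for 30 min at room temperature prior to luminescence measurement.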
# [3] = target: Estrogen receptor beta (Homo sapiens) (UniProt Q92731); assay: qHTS assay to identify small molecule agonists of the estrogen receptor beta (ER-beta) signaling pathway (AID 1259377; active means well fitted activation curve with a large enough effect in the signal ratio in the repeat runs, not every such curve was filed as active; the % refers to the signal ratio)
# Estrogen receptor beta (Homo sapiens), sequence (Q92731 whole entry, looked up): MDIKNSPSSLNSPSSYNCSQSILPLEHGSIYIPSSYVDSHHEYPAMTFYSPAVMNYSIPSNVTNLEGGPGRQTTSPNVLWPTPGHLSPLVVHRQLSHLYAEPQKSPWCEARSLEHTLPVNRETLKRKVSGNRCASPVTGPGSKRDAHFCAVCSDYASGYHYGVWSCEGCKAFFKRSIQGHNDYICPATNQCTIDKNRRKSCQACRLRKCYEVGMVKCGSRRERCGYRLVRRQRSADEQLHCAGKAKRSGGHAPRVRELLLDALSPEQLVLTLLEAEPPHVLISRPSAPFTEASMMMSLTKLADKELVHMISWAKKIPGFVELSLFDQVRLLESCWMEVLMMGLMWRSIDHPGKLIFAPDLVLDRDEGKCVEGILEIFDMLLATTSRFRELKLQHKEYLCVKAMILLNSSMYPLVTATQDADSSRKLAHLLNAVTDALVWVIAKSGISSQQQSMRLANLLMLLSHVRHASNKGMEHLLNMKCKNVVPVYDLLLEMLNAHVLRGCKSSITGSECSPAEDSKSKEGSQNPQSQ
# Summary of the method: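 Reporter cells (HEK293T, ER-beta-UAS-bla) receive compounds or DMSO after a 6 hr pre-incubation. They then incubate 16 hr at 37C/5% CO2, and fluorescence from LiveBLAzer B/G substrate is measured after 2 hours at room temperature.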
# [4] = qHTS assay to identify small molecule agonists of the estrogen receptor beta (ER-beta) signaling pathway - cell viability counter screen (AID 1259380); further: nearly all actives have a fitted effect of over 30% in size; further: potency means the concentration at half of the fitted maximal effect
# Summary of the method: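 Compounds dissolved in DMSO were pin-transferred onto ER-beta-UAS-bla HEK293T cells that had settled 6 hr, and exposure ran 16 hr at 37C. Following the reporter read, CellTiter-Glo luminescence after 30 min at room temperature indicated cytotoxicity.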
# [5] = qHTS assay to identify small molecule antagonists of the estrogen receptor beta (ER-beta) signaling pathway - cell viability counter screen (AID 1259382); further: nearly all actives have a fitted effect of over 55% in size; further: potency means the concentration at half of the fitted maximal effect
# Summary of the method: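 CellTiter-Glo ATP luminescence measured after the LiveBLAzer read in the same wells; ER-beta-UAS-bla HEK293T cells, 16 hr compound treatment with 1nM 17-beta-estradiol agonist at 37C, 5% CO2.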
# [6] = qHTS assay to identify small molecule agonists or antagonists of the thyroid stimulating hormone receptor (TSHR) signaling pathway - wild type cell line counter screen (AID 1259384; calls by dose curve)
# Summary of the method: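 Wild-type Hek293 cells, 800/well, 18 h at 37C, then compound with Ro20-1724 for 30 min RT. cAMP by HTRF (cAMP-d2/anti-cAMP cryptate), 1 h RT, fluorescence read. 15 concentrations, triplicates.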
# [7] = target: Androgen receptor (Homo sapiens) (UniProt P10275); assay: qHTS assay to identify small molecule antagonists of the androgen receptor (AR) signaling pathway using the MDA cell line in the presence of 0.5 nM R1881 (AID 1259243); further: nearly all actives have a fitted effect of over 50% in size; further: potency means the concentration at half of the fitted maximal effect
# Androgen receptor (Homo sapiens), sequence (P10275 whole entry, looked up): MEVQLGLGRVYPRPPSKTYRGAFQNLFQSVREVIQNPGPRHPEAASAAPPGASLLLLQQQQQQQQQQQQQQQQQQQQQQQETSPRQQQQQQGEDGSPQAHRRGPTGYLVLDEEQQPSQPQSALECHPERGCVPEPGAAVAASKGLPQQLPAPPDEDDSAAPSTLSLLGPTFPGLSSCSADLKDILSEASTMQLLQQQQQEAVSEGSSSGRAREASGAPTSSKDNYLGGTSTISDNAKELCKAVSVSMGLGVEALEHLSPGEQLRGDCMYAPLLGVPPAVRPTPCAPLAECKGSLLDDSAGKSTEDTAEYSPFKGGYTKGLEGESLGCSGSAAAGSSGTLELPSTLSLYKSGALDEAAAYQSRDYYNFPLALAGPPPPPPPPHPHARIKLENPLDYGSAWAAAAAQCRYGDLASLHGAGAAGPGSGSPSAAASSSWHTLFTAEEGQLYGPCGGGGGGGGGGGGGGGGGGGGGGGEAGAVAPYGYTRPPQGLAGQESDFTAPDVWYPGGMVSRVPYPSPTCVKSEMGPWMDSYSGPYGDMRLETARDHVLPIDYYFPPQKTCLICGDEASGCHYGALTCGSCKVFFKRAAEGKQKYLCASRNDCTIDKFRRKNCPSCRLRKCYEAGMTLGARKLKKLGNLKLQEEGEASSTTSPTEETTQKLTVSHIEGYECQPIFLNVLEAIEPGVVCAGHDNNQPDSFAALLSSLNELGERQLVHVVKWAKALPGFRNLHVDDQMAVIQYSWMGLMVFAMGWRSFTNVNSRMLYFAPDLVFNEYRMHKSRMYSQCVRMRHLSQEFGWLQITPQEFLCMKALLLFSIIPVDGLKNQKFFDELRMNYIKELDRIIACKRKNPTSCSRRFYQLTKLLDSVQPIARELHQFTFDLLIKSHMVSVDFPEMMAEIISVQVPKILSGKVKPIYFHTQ
# Summary of the method: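 Luminescence from an AR/GR-responsive MMTV-luciferase construct in MDA-kb2 breast carcinoma cells, read 30 min after ONE-Glo, following 16 hr co-treatment with compounds and 0.5 nM R1881.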
# [8] = qHTS assay to identify small molecule HDAC inhibitors - cell viability counter screen (AID 1259365); further: series mostly up to about 92 µM; nearly all actives have a fitted effect of over 50% in size
# Summary of the method: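 Measured quantity is CellTiter-Glo luminescence from wild-type HCT-116 cells after compound incubation of 2hr at 37C, 5% CO2; reagent developed 30min at room temperature.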
# [9] = qHTS assay to identify small molecule agonists of the sonic hedgehog signaling (Shh) pathway - cell viability counter screen (AID 1259366); further: nearly all actives have a fitted effect of over 50% in size; further: potency means the concentration at half of the fitted maximal effect
# Summary of the method: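 In quantitative high-throughput format, 3T3 Gli1-Luc cells were exposed to compounds for 24hr and multiplexed for viability using CellTiter-Fluor, incubated 1hr at 37C before the fluorescence read.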
# [10] = qHTS assay to identify small molecule antagonists of the sonic hedgehog signaling (Shh) pathway - cell viability counter screen (AID 1259367); further: nearly all actives have a fitted effect of over 55% in size; further: potency means the concentration at half of the fitted maximal effect
# Summary of the method: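 Fluorescence read-out (CellTiter-Fluor, 1 hr at 37C) taken after 23 hr compound treatment of 3T3 Gli1-Luc cells stimulated with conditioned medium. Cells were seeded at 2,000 per well and pre-incubated 4 hr.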
# [11] = qHTS assay to identify small molecule antagonists of the sonic hedgehog signaling (Shh) pathway (AID 1259369; calls by dose curve; further: nearly all actives have a fitted effect of over 45% in size; further: potency means the concentration at half of the fitted maximal effect)
# Summary of the method: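 Read-out is luminescence from a firefly luciferase gene controlled by the Gli1 response element, in 3T3Gli1-Luc cells pre-incubated 4hr then exposed to compounds and conditioned medium for 24hr.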
# [12] = qHTS assay to identify small molecule agonists of the androgen receptor (AR) signaling pathway in the presence of an antagonist - cell viability counter screen (AID 1259379); further: nearly all actives have a fitted effect of over 25% in size; further: potency means the concentration at half of the fitted maximal effect
# Summary of the method: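 Each compound was tested at 15 concentrations on MDA-kb2 cells in the presence of 3.0uM nilutamide. Viability was measured by CellTiter-Fluor fluorescence after a 16 hr incubation at 37C in a CO2-free atmosphere.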
# [13] = target: Androgen receptor (Homo sapiens) (UniProt P10275); assay: qHTS assay to identify small molecule agonists of the androgen receptor (AR) signaling pathway in the presence of an antagonist (AID 1259381; calls by dose curve; further: nearly all actives have a fitted effect of over 15% in size)
# Summary of the method: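 Plated MDA-kb2 cells (3,000/well) were pre-incubated 5hr, given nilutamide (3.0uM final) or buffer, then dosed with compounds in DMSO at 15 concentrations. Luciferase activity was quantified by luminescence after 16hr at 37C.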
# [14] = target: Thyrotropin receptor (Homo sapiens) (UniProt P16473); assay: qHTS assay to identify small molecule antagonists of the thyroid stimulating hormone receptor (TSHR) signaling pathway (AID 1259385; calls by dose curve; further: nearly all actives have a fitted effect of over 20% in size)
# Thyrotropin receptor (Homo sapiens), sequence (P16473 whole entry, looked up): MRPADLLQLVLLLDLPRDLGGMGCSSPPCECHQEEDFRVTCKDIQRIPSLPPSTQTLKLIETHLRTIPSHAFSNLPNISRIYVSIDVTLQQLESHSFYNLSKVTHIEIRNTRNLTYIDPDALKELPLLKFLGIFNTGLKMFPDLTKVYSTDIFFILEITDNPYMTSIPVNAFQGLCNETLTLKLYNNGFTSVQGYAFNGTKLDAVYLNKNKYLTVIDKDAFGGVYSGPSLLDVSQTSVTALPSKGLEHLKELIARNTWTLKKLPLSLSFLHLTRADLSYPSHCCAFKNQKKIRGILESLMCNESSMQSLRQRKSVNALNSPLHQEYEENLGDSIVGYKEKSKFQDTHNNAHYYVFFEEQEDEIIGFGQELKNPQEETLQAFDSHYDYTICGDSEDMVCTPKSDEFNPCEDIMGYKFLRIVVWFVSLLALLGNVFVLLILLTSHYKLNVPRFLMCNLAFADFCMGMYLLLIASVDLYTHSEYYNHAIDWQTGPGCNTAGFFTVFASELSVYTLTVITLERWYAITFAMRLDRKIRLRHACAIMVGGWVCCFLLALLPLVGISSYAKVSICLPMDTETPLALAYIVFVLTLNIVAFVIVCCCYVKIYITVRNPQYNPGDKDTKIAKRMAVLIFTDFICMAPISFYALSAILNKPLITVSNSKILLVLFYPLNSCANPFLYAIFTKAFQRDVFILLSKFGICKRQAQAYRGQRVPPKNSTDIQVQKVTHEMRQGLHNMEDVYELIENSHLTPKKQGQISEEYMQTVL
# Summary of the method: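 TSHR-HEK293 cells (800/well) plated 18 h, then compounds with Ro20-1724 and TSH at 1.5 ng/mL final, 30 min at room temperature. cAMP quantified by HTRF (cAMP-d2/anti-cAMP-cryptate, 1 h); 15 concentrations in triplicate.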
# [15] = qHTS assay to identify small molecule agonists of the estrogen receptor alpha (ER-alpha) signaling pathway in the presence of an antagonist - cell viability counter screen (AID 1259386);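 further: cells exposed to compounds for 22 h at 37 °C before the viability read; nearly all actives have a fitted effect of over 30% in size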; further: potency means the concentration at half of the fitted maximal effect
# Summary of the method: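 Using estrogen-depleted VM7Luc4E2 cells, the 15-concentration compound series was applied together with 10.0nM ICI-182,780 and incubated 22hr at 37C/5% CO2. Cell viability was then scored by CellTiter-Fluor.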
# [16] = target: Estrogen receptor (Homo sapiens) (UniProt P03372); assay: qHTS assay to identify small molecule antagonists of the estrogen receptor alpha (ER-alpha) signaling pathway using the BG1 cell line in the presence of 0.1 nM 17-beta-estradiol (AID 1259244); further: nearly all actives have a fitted effect of over 50% in size; further: potency means the concentration at half of the fitted maximal effect
# Estrogen receptor (Homo sapiens), sequence (P03372 whole entry, looked up): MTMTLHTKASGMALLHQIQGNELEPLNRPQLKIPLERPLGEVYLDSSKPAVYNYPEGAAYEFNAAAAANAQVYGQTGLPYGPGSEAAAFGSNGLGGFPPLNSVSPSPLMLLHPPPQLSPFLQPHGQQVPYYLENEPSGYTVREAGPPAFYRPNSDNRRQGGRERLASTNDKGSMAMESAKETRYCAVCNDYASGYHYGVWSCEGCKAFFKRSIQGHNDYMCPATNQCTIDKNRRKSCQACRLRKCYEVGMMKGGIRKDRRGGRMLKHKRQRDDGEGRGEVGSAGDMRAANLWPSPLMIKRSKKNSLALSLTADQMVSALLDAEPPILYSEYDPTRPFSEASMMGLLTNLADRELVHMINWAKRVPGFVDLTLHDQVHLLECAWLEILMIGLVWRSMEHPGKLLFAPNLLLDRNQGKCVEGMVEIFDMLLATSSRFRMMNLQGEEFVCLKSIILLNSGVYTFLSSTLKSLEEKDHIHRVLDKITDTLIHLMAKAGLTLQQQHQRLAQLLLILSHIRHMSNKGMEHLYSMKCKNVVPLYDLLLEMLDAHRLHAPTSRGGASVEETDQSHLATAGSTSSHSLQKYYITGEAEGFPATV
# Summary of the method: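 Luciferase signal from VM7Luc4E2 ERE-reporter cells, co-dosed with test compound and 0.1 nM final 17beta-estradiol for 22 h, read with ONE-Glo.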
# [17] = target: Estrogen receptor (Homo sapiens) (UniProt P03372); assay: qHTS assay to identify small molecule agonists of the estrogen receptor alpha (ER-alpha) signaling pathway in the presence of an antagonist (AID 1259383; calls by dose curve; further: top concentration of the series differs between compounds; nearly all actives have a fitted effect of over 15% in size)
# Summary of the method: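 Luminescent ERE-luciferase reporter, VM7Luc4E2 cells (endogenous ER-alpha); 10.0nM ICI-182,780 final; 15-point compound titration; 22hr at 37C; ONE-Glo, 30min RT.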
# [18] = qHTS assay to identify small molecule phospholipidosis (PLD) inducers (AID 1259344; active means well fitted curve in the direction sought with a large enough effect; an effect the other way counts as inactive or inconclusive)
# Summary of the method: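 Read-out is LipidTOX Red fluorescence (ex 595/em 615) imaged in HepG2 cells after 24 h compound exposure at 37 C, with Hoechst nuclear counterstain (ex 352/em 461) allowing per-cell normalisation.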
# [19] = qHTS assay to identify small molecule antagonists of the androgen receptor (AR) signaling pathway using the MDA cell line in the presence of 0.5 nM R1881 - cell viability counter screen (AID 1259242); further: nearly all actives have a fitted effect of over 45% in size
# Summary of the method: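 Cells seeded at 3,000/well and allowed 5 hr at 37C, 0% CO2 before compound transfer and R1881 (0.5 nM final) addition; 16 hr later, live-cell protease fluorescence indicated cytotoxicity.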
# [20] = target: Estrogen receptor beta (Homo sapiens) (UniProt Q92731); assay: qHTS assay to identify small molecule antagonists of the estrogen receptor beta (ER-beta) signaling pathway (AID 1259378; active means well fitted inhibition curve with a large enough effect in the signal ratio in the repeat runs, not every such curve was filed as active; the % refers to the signal ratio)
# Summary of the method: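 ER-beta-UAS-bla HEK293T cells in 2% charcoal-stripped FBS medium treated with compound plus 1nM final 17-beta-estradiol for 16 hr at 37C. Beta-lactamase reporter read by FRET substrate fluorescence after 2 hours at room temperature.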
Compound,Potency [1],Potency [2],Potency [3],Potency [4],Potency [5],outcome [6],Potency [7],Potency [8],Potency [9],Potency [10],Potency [11],Potency [12],Potency [13],Potency [14],Potency [15],Potency [16],Potency [17],Potency [18],Potency [19],Potency [20]
Cc1cccc(C)c1NC(=O)CN1CCN(CCCC(c2ccc(F)cc2)c2ccc(F)cc2)CC1,inactive,inactive,inactive,26.6 µM (active),26.6 µM (active),inactive,,,,,,,,,,,,,,
Cc1ccc(-n2[nH]c(C)c(N=Nc3cccc(-c4cccc(C(=O)O)c4)c3O)c2=O)cc1C,inactive,inactive,,26.6 µM (active),,inactive,inactive,inactive,inactive,inactive,inactive,29.8 µM (active),inactive,inactive,29.8 µM (active),,,,,
O=C1NCCN1CCN1CCC(c2cn(-c3ccc(F)cc3)c3ccc(Cl)cc23)CC1,inactive,inactive,,13.3 µM (active),,inactive,11.9 µM (active),inactive,18.8 µM (active),,13.3 µM (active),15 µM (active),inactive,,inactive,8.41 µM (active),inactive,,,
Nc1ccc2cc3ccc(N)cc3nc2c1,inactive,inactive,,2.37 µM (active),inactive,,inactive and 10.6 µM (active),,,,inactive,,inactive,,,,,,,
CC1CCCCN1CCCOC(=O)c1ccc(OC2CCCCC2)cc1 (configuration not stated),inactive,,inactive,,inactive,inactive,,inactive,inactive,inactive,,26.6 µM (active),inactive,inactive,,,inactive,,,
C=CC(=O)OCCOCC(CC)(COCCOC(=O)C=C)COCCOC(=O)C=C,inactive,16 µM (active),,89.9 µM (active),,inactive,,,5.67 µM (active),7.14 µM (active),,40.2 µM (active),,inactive,35.8 µM (active),,,,,
C[C@@]12C(=O)OC(=O)[C@]1(C)C1CCC2O1,inactive,inactive,,,,,,,1.5 µM (active),3.76 µM (active),1.68 µM (active),5.96 µM (active),,,inactive,6.68 µM (active),inactive,inactive,,
O=C(O)CC(=O)O,,inactive,inactive,inactive,inactive,inactive,,,inactive,inactive,,inactive,,inactive,inactive,,,,inactive,inactive
O=C(Nc1ccc(Cl)c(Cl)c1)c1cc(Cl)cc(Cl)c1O,1.22 µM (active),inactive,,21.7 µM (active),19.3 µM (active),,,inactive,,,,6.86 µM (active),,,7.7 µM (active),3.44 µM (active),inactive,,,
Cc1cc2c(C(C)C)c(O)c(O)c(C=O)c2c(O)c1-c1c(C)cc2c(C(C)C)c(O)c(O)c(C=O)c2c1O,inactive,,,13.3 µM (active),23.7 µM (active),inactive,,inactive,,,,29.8 µM (active),,inactive,,inactive,inactive,inactive,,
CCCCOc1ccc(C(=O)CCN2CCCCC2)cc1,inactive,,,,inactive,inactive,,inactive,,inactive,inactive,29.8 µM (active),,,inactive,inactive,inactive,inactive,,inactive
COC(=O)C1=C(C)NC(C)=C(C(=O)OCCCN2CCC(c3ccccc3)(c3ccccc3)CC2)C1c1cccc([N+](=O)[O-])c1 (configuration not stated),inactive,inactive,,23.7 µM (active),23.7 µM (active),inactive,21.1 µM (active),,26.6 µM (active),,33.5 µM (active),29.8 µM (active),inactive,,,,,,,

# Reference: PubChem BioAssay (Tox21)
